# Source: PubChem BioAssay
# HCMV antiviral = qHTS Assay for inhibitors of the human cytomegalovirus (HCMV); activity change, negative = inhibition, % at 57.5 µM; 410,000 compounds, 4.5% hits; HFF cells, HCMV-luciferase reporter, 72 h; hits give low values; in the data active = activity change below about -60%; inconclusive = no clear call, values can overlap the other calls; inactive = above about -39%
#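 Human foreskin fibroblasts infected with luciferase-reporter HCMV at MOI 1 PFU/cell, compounds at two doses. Luciferase measured 72 h post infection; normalized to buffer-only basal and Salinomycin (10uM) controls.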
# Marburg entry inh = qHTS for inhibitors of binding or entry into cells for Marburg Virus; Potency, µM (top dose mostly 37.8 µM), without a hit: at the top dose activity change, negative = inhibition, usual class: inhibitors; AID 540276, 2011; 300,000 compounds, 1.8% hits; Marburg virus pseudotyped entry inhibition, cell reporter; calls by dose curve; tested in HEK293 cells; also: potency is read from the fitted curve at half-maximal effect
# FMDV antiviral = High Throughput Screening for Foot and Mouth Disease Virus Antivirals; FMDV antiviral cell-based qHTS; Potency, µM (top dose mostly 57.9 µM), without a hit: at the highest dose activity change, negative = inhibition, actives largely listed as inhibitors; 410,000 compounds, 1.2% hits; calls by dose curve; tested in HEK293T cells; also: read-out not given here; potency is read from the fitted curve at half-maximal effect; nearly all actives have a fitted effect of over 45% in size
# LASV entry inh = qHTS for Inhibitors of binding or entry into cells for Lassa Virus | AID 540256, 2011 | Lassa virus pseudotype entry inhibition, cell reporter | Potency, µM (highest dose often 37.9 µM), inactives show at the highest dose activity change, negative = inhibition, most hits filed as inhibitors | 300,000 compounds, 1.2% hits; calls by dose curve; tested in HEK293 cells; also: potency is read from the fitted curve at half-maximal effect; nearly all actives have a fitted effect of over 50% in size
# HCV inhibitor = qHTS Assay for Inhibitors of Hepatitis C Virus (HCV); Huh7.5.1 HCVcc-Cre infection, luciferase reporter, 44 h; Potency, µM (highest dose often 41.8 µM), for inactives: top-dose activity change, negative = inhibition, hits mostly inhibitors; 340,000 compounds, 3.4% hits; AID 651820, 2012; active = well fitted inhibition curve with a large enough effect; inconclusive = small, poorly fitted or top-dose-only effect, or another doubt; inactive = no such curve, though single readings can be large or run the other way; also: potency is read from the fitted curve at half-maximal effect
#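 1,000 cells/well; 4 h culture; + compound; + HCVcc-Cre (~0.5 moi); 44 h; luciferase substrate, RT 15 min; read 15 sec.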
# Starred values were filed as active, the others as inactive; ? = inconclusive; nt = no result given; ! = not active in a repeat; [ ] = dose if it differs, or a comment. A selection: hits, their analogues and other compounds. The true share with any hit is near 7.9%. % is scaled to controls: 0 for no effect and ±100 for the full control effect.
SMILES,HCMV antiviral,Marburg entry inh,FMDV antiviral,LASV entry inh,HCV inhibitor
COc1ccc(C(=O)OCC(=O)Nc2ccc(Cl)c(C(F)(F)F)c2)c(OC)c1OC,-61.9*,-16.5%,-26.2%,-17.4%,?
CN(C)c1nc2cc3c(cc2cc1CN(CC1CCCO1)C(=O)c1cccc(F)c1)OCO3 (centres undefined),nt,nt,4.8%,nt,nt
COc1cc(OC)cc(C(=O)NCC2Cc3cccc(-c4nc(C)cnc4C)c3O2)c1 (centres undefined),nt,nt,-12.1%,nt,nt
CCOC(=O)c1sc2nc(C)cc(-c3ccccc3)c2c1N,?,-8.8%,0.0%,-4.2%,?
CCOc1ccc(CC(=O)NC2CC(=O)N(c3ccc4c(c3)OCCO4)C2)cc1 (centres undefined),-39.1,nt,-2.7%,-2.7%[46.1 µM],nt
O=c1c2sc(-c3ccccc3)cc2nc2n1CCC2,27.0,4.47µM*,-48.1%,?,7.7%
O=C(O)c1ccc(N/N=C/c2ccc(OC(=O)c3cccc(Cl)c3)cc2)cc1,-64.1*,nt,20µM*,nt,6.0%
Cc1cccc(-c2nc(SCC(=O)NCC3CCCO3)c3c(=O)n(C)c(=O)n(C)c3n2)c1 (centres undefined),8.9,nt,0.0%,-6.5%[46.1 µM],nt
O=C(Nc1nc(-c2ccc(Oc3ccccc3)cc2)cs1)C1=COCCO1,-64.0*,?,?,?,?
COc1ccc(OC)c(-c2cc(C(=O)NCCc3ccccc3)c3c(-c4ccc(C)cc4)[nH]nc3n2)c1,3.5,nt,0.9%,5.8%[46.1 µM],nt
CC(C(=O)N1CCN(C)CC1)N1C(=O)c2ccccc2C1=O (centres undefined),2.4,9.4%,10.8%,-7.6%,2.8%
Cc1ccc(NC(=O)c2ccc(NCCCN3CCC(C)CC3)c([N+](=O)[O-])c2)c(C)c1,?,nt,4.0%,nt,11.2µM*
CCCC(=O)NCC(c1cccs1)S(=O)(=O)c1ccc(C)cc1 (centres undefined),-26.6,nt,3.6%,nt,5.7%
CCN1/C(=C/c2ccc3ccccc3[n+]2CC)C=Cc2ccccc21,-104.1*,3.55µM*,?,5.62µM*,4.47µM*
O=C(COc1ccccc1)Nc1nc2c(s1)CCCC2,15.2,6.31µM*,44.5%,?,-24.4%
NCCN1CCN(CC(=O)N2c3ccccc3C(=O)Nc3cccnc32)CC1,-33.0,nt,-3.2%,nt,nt
CCc1cc2c(nc1CC)CCN(CCC(C)=NO[C@H](C)c1cn([C@H](CO)Cc3ccccc3)nn1)C2,nt,-15.7%[14.2 µM],nt,nt,nt
CC(=O)Nc1cccc(-c2csc(Nc3ccc(C)cn3)n2)c1,8.9,?,-33.3%,1.78µM*,?
CCOC(=O)N1CCc2c(sc(NCc3sccc3C)c2C(=O)Nc2ccc(OC)cc2OC)C1,-85.2*,nt,31.6µM*,?,nt
COc1ccc2c(c1)CCc1cnc(-n3ncc(C(=O)NC4CCOC4)c3C3CC3)nc1-2 (centres undefined),nt,nt,-5.3%,nt,nt
C=CCC1(CC=C)CCCN1C(=O)c1cc(COc2ccc(F)c(F)c2)on1,0.0,nt,?,nt,?
Cc1ccc(C(=O)CSc2ncnc3ccccc23)o1,-60.2*,?,8.4%,?,3.6%
COc1ccc(NC(=O)/C=C/c2ccc(OC(F)F)cc2)cn1,-12.3,?,-30.0%,?,11.2µM*
COc1ccc(C(=O)c2cn(Cc3ccccc3)c3ccccc3c2=O)cc1OC,-9.9,2.7%[46.1 µM],?,-20.1%[46.1 µM],nt
ON=C(CCc1ccccc1)CCc1ccccc1,-74.8*,-7.7%,-15.1%,?,11.1%
SMILES,HCMV antiviral,Marburg entry inh,FMDV antiviral,LASV entry inh,HCV inhibitor
CCOc1ccc(NC(=O)c2cnccn2)cc1,85.8,?,-27.3%,?,0.3%
Cc1ccc2c(-c3ccnc(Nc4ccccc4)n3)c(-c3ccc(F)cc3)nn2n1,nt,nt,nt,25µM*,nt
CC(=O)Oc1ccc(-c2ccc(C(=O)OCC(=O)c3c(N)n(C)c(=O)n(C)c3=O)cc2)cc1,-62.1*,nt,-14.8%,nt,?
Cc1ccccc1C1(CC(=O)N2CCCCC2C)CC(=O)N(Cc2cccnc2)C1=O (centres undefined),nt,nt,6.1%,nt,nt
CC(C)CC(=O)Nc1ccccc1N1CCCC1,-78.5*,4.0%,-22.6%,-2.0%,0.9%
COc1cccc(NC(=O)CSc2nc(=O)n(CCN(C)C)c3c2CCCC3)c1,-13.7,-26.8%,-0.8%,-4.0%,-14.2%
COc1cccc2c(=O)cc(C)n(CC(=O)Nc3cccc(C)c3)c12,?,-38.9%,?,-30.1%,8.91µM*
COC(=O)C(NC(=O)c1ccco1)(Nc1cc(C)ccn1)C(F)(F)F (centres undefined),-6.9,?,-24.5%,11.7%,7.1%
Cc1nc2nc(N)nn2c(C)c1C/C=C/c1ccccc1,89.9,-6.3%[46.1 µM],-6.2%,4.9%[46.1 µM],3.7%
CCC1CN(Cc2cccn2-c2ccccn2)Cc2cc(OC)ccc2O1 (centres undefined),nt,nt,26.2%,nt,nt
CCCc1cc(NC(=O)CCl)n(-c2ccccc2)n1,?,?,?,?,22.4µM*
c1ccc(-c2cc3ccccc3[nH]2)cc1,-65.1*,nt,18.8%,nt,?
Clc1cccc(CN2CCCCCC2)c1Cl,-13.4,-4.2%,1.0%,?,11.4%
CCC(CC)C(Nc1ccccc1C(C)=O)C(=O)NC1CCCCC1 (centres undefined),-34.4,nt,nt,nt,nt
COC(=O)C1=C(c2cccc(OCc3ccccc3)c2)C[C@@H]2CC[C@H]1N2C(=O)NCc1cccc(OC)c1,-26.5,nt,-16.0%,nt,?
COCCN1CCC(CNCc2cn(-c3cc(C)ccc3C)nc2-c2ccccc2)C1 (centres undefined),-60.0*,nt,-5.7%,nt,7.94µM*
COc1c(C)cc(C(=O)C2CCCN(Cc3cccc(O)c3)C2)cc1C (centres undefined),14.7,nt,0.0%,nt,12.6µM*
CCN(CC)C(=O)[C@H]1C[C@H](CC(=O)NCCCN(C)C)C(=O)N2CCc3c([nH]c4cc(CCC(=O)N(C)C)ccc34)[C@]12C,28.3,nt,5.5%,nt,2.1%
Cc1ccc(C(=O)NC2CC3CCCC(C2)N3Cc2ccccc2)cc1 (centres undefined),60.7,-16.2%,-16.0%,-2.0%,8.7%
Cc1cccc(NC(=S)N=Nc2c(O)n(C)c3ccc(S(=O)(=O)N4CCOCC4)cc23)c1,47.8,?,-15.8%,?,1.58µM*!
CCOc1ccc(N2CC(C(=O)Nc3cccc(S(=O)(=O)N4CCCC4)c3)CC2=O)cc1 (centres undefined),2.4,-19.6%[46.1 µM],-6.4%,?,10µM*
Cn1cc(/C=N/NC(=O)c2cccc([N+](=O)[O-])c2)c2ccccc21,-22.5,31.0%,1.1%,4.9%,10µM*
CCOc1ccc(NC(=O)CN2CCCC2c2cccs2)cc1S(=O)(=O)N1CCCC1 (centres undefined),-91.7*,nt,7.3%,nt,11.2µM*
O=C(NCc1ccc(Cl)cc1)O[C@H]1CC[C@@]23CCCN2C(=O)CCC[C@H]3[C@H]1Cc1ccccc1,11.9,nt,nt,nt,nt
O=C(Nc1ccccc1)N1CCCN(c2ccc(C(F)(F)F)cn2)CC1,-65.9*,nt,?,nt,11.2µM*
Cc1cccnc1-c1cccc2c1OC(CNC(=O)C1CCCc3c1[nH]c1ccccc31)C2 (centres undefined),nt,nt,3.7%,nt,nt
